Consider 40 compounds from PubChem BioAssay (EPA / NIEHS).

Active and inactive are the calls of the source. How the source made its calls: active means hit-call score of the fitted dose curve at least 0.9, where 1 is the maximum; inactive means score below 0.9.

Chain of CCAAT/enhancer-binding protein beta (Homo sapiens) (P17676 whole entry, looked up): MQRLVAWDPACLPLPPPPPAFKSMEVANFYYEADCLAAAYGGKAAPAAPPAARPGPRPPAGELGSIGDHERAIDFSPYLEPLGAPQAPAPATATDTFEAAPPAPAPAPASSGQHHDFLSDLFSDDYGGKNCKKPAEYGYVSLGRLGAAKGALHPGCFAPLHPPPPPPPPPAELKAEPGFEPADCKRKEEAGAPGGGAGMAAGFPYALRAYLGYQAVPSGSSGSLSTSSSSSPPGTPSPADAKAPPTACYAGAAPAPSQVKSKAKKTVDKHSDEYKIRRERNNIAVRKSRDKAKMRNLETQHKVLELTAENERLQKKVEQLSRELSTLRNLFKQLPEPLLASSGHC

In this assay the target is CCAAT/enhancer-binding protein beta (Homo sapiens) (UniProt P17676). As to the kind of experiment: ATG_C_EBP_CIS: Attagene CIS-FACTORIAL HepG2 Assay for human CCAAT/Enhancer Binding Protein (C/EBP) beta (AID 2282927). The following applies: HepG2 Attagene cis-factorial transcription factor reporter; actives raise or lower the signal. On the procedure:
ATG_CIS is a cell-based, multiplexed-readout assay that uses HepG2, a human liver cell line, with measurements taken at 24 hours after chemical dosing in a 24-well plate.ATG_C_EBP_CIS is one of 52 assay component(s) measured or calculated from the ATG_CIS assay. It is designed to make measurements of mRNA induction, a form of inducible reporter, as detected with fluorescence intensity signals by Reverse transcription polymerase chain reaction (RT-PCR) and Capillary electrophoresis technology.Data from the assay component ATG_C_EBP_CIS was analyzed into 1 assay endpoint. This assay endpoint, ATG_C_EBP_CIS, was analyzed with bidirectional fitting relative to DMSO as the negative control and baseline of activity. Using a type of inducible reporter, measures of mRNA for gain or loss-of-signal activity can be used to understand the reporter gene at the transcription factor-level as they relate to the gene CEBPB. Furthermore, this assay endpoint can be referred to as a primary readout, because this assay has produced multiple assay endpoints where this one serves a reporter gene function. To generalize the intended target to other relatable targets, this assay endpoint is annotated to the dna binding intended target family, where the subfamily is basic leucine zipper.
Human liver HepG2 cells are transiently transfected with multiple reporter transcription units (MRTUs) in 6-well plates using FuGene 6 reagent (Roche; 3 ml FuGene/1 mg DNA). The MRTU constructs are regulated by a cis-regulating element (promoter). […] A major difference between the CIS and TRANS system is that in CIS activities of endogenous TFs are measured, whereas the TRANS assay evaluates changes in activities of exogenous, chimeric NR-Gal4 proteins. […] At the end of 24 hour incubation, total RNA was isolated using TriZol reagent (Invitrogen). The isolated RNA is then reverse-transcribed using oligo(dT) primer and Mo-MLV reverse transcriptase (Invitrogen) with DNAse I (Ambion) treatment for 30 min. The one-tenth of the produced cDNA was amplified by PCR using Taq DNA polymerase (Invitrogen) and two reporter sequence-specific primers. The PCR products were fluorescently labeled by primer extension with 6-arboxyfluorescein (6-FAM) 5'-labeled reporter sequence-specific primer (2 min at 95 C, 20 s at 68 C and 10 min at 72 C) and these products were digested with 5U of HpaI (New England Biolabs) for 2h at 37 C. The fragments were purified using Qiaquick PCR columns (Qiagen), analyzed on an ABI 3130xL genetic analyzer (Applied Biosystems) with peak positions identified by using a set of X-rhodamine (ROX)-labeled MapMarker1000 molecular weight standards (BioVentures). The raw capillary electrophoresis data was processed using Attagraph software (Attagene).
As to `CCC1CCCCC1`, the outcome was inactive.

Regarding `C=C(CC(=O)O)C(=O)O`, the outcome was inactive.

For the compound `CCCCCCC(=O)c1ccccc1`, the result was inactive.

Take `CCCCOCC`: the result was inactive.

Consider `C=CCCC(=O)/C=C/C1C(C)=CCCC1(C)C` (stereo not given), for which the result was inactive.

Consider `OCCc1ccccc1`, for which the result was inactive.

Take `C=C(C)C(=O)OCCOCCOCCOCCOC(=O)C(=C)C`: the outcome was inactive.

As to `COc1ccccc1N=Nc1c(S(=O)(=O)O)cc2cc(S(=O)(=O)O)cc(NC(C)=O)c2c1O`, the result was inactive.

As to `O=[N+]([O-])c1cccc(Cl)c1`, the outcome was inactive.

In the case of `C1CCCCC1`, the outcome was inactive.

Consider `CC1=CC[C@@]23C[C@@H]1C(C)(C)[C@@H]2CC[C@H]3C`, for which the outcome was inactive.

As to `N#Cc1ccc(CC(=O)c2cccc(C(F)(F)F)c2)cc1`, the outcome was inactive.

`O=c1[nH]c(=O)c2cn[nH]c2[nH]1`: the result was inactive.

Take `[Cl][Au]([Cl])[Cl]`: the result was inactive.

Take `O=C(Nc1ccc2c(O)c(N=Nc3ccc(N=Nc4ccc(S(=O)(=O)O)cc4)cc3)c(S(=O)(=O)O)cc2c1)c1ccccc1`: the result was inactive.

Regarding `OCC#CCO`, the outcome was inactive.

Regarding `BrCc1cccc(Oc2ccccc2)c1`, the outcome was inactive.

For the compound `CCC1(c2ccccc2)C(=O)NCNC1=O`, the result was inactive.

With `O=C(O)c1ccc(O)cc1`, the outcome was inactive.

With `C=C(C)[C@H]1CC=C(C)C(=O)C1`, the outcome was inactive.

Regarding `CC(=O)NCCO`, the result was inactive.

On to `CC1C2CC(CC2C2CCCC(O)C2)C1(C)C` (stereo not given), for which the result was inactive.

Broadly, the AC50 is the concentration at which the activity in the assay is half-maximal. Consider `C=Cc1ccncc1`, for which the concentration at half-maximal activity (AC50) was 26.2 µM (active).

With `CCCCC1CCC(O)CC1` (stereo not given), the result was inactive.

Take `CCCCCC(C=O)=Cc1ccccc1`: the result was inactive.

On to `N#Cc1cscn1`, for which the result was inactive.

Regarding `COc1cccc(OC)c1O`, the outcome was inactive.

With `CC(C)CC(C)CC(O)CC(C)C` (stereo not given), the outcome was inactive.

For the compound `COC(=O)c1ccc([N+](=O)[O-])cc1`, the outcome was inactive.

Take `CCOc1ccc(NC(=O)CC(C)=O)cc1`: the outcome was inactive.

`IC(I)I`: the result was inactive.

`CCCC(C)=O`: the outcome was inactive.

`CCCCCCCCCCCC(=O)OC[C@@H](O)[C@H]1OC[C@H](O)[C@H]1O`: the outcome was inactive.

`O=C(CS)OCCOC(=O)CS`: the outcome was inactive.

Take `FC(F)(F)COCC(F)(F)F`: the result was inactive.

For the compound `O=C(O)CCCCCCCCC(=O)O`, the outcome was inactive.

As to `Oc1ccc2cc(SSc3ccc4cc(O)ccc4c3)ccc2c1`, the AC50 is 131 µM (active).

Take `CCCCCCCC/C=C\CCCCCCCC(=O)OCC`: the outcome was inactive.

As for `CC(C=O)Cc1ccc(C(C)(C)C)cc1` (stereo not given), the result was inactive.

Turning to `CCCC(=O)OCCc1ccccc1`, the result was inactive.
